Results: PubChem BioAssay AID1159580 (chemical genetic matrix, 2015)
The whole screen tested about 5,500 compounds, of which about 2,000 (36%) were called active. Not shown: some 18% with an inconclusive outcome. Rule as the data show it: active = normalized growth mostly below about 0.91 (no sharp cut-off); inconclusive = no clear call, values can overlap the other calls; inactive = mostly above about 0.92. This is one part of the list.

Assay: chemical genetic growth profiling, strain panel (AID 1159580);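 also: tested at 20 µM; growth read once vehicle control cultures reached saturation at 30 °C; 1 = growth at the plate median or of vehicle wells; lower values mean less growth of the strain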
Details: growth OD
[1] = S. cerevisiae deletion strains, locus YDL101C, strain DUN1, active compounds read low
[2] = S. cerevisiae deletion strains, locus YHR030C, strain SLT2, active compounds read low

Measured: normalized growth

CC(C)(C)OC(=O)C(C)(C)S(=O)(=O)c1ccc(Cl)cc1
inactive: S. cerevisiae deletion strains, locus YAL013W, strain DEP1, active compounds read low 1.01 | S. cerevisiae deletion strains, locus YBR229C, strain ROT2, active compounds read low 0.983 | S. cerevisiae deletion strains, locus YCL061C, strain MRC1, active compounds read low 0.979 | [1] 0.977 | S. cerevisiae deletion strains, locus YDL134C, strain PPH21, active compounds read low 0.995 | S. cerevisiae deletion strains, locus YDR150W, strain NUM1, active compounds read low 0.992 | S. cerevisiae deletion strains, locus YEL061C, strain CIN8, active compounds read low 1 | S. cerevisiae deletion strains, locus YGR078C, strain PAC10, active compounds read low 0.992 | [2] 0.955 | S. cerevisiae deletion strains, locus YHR087W, strain rtc3, active compounds read low 1.01 | S. cerevisiae deletion strains, locus YJR075W, strain HOC1, active compounds read low 0.973 | S. cerevisiae deletion strains, locus YKL190W, strain CNB1, active compounds read low 0.994 | S. cerevisiae deletion strains, locus YLR039C, strain RIC1, active compounds read low 0.958 | S. cerevisiae deletion strains, locus YLR058C, strain SHM2 (second series), active compounds read low 1.01 | S. cerevisiae deletion strains, locus YLR085C, strain ARP6, active compounds read low 1.05 | S. cerevisiae deletion strains, locus YLR262C, strain YPT6, active compounds read low 0.927 | S. cerevisiae deletion strains, locus YML094W, strain GIM5, active compounds read low 0.987 | S. cerevisiae deletion strains, locus YMR219W, strain ESC1, active compounds read low 0.995 | S. cerevisiae deletion strains, locus YMR263W, strain SAP30, active compounds read low 0.992 | S. cerevisiae deletion strains, locus YNL153C, strain GIM3, active compounds read low 0.98 | S. cerevisiae deletion strains, locus YNL298W, strain CLA4 (second series), active compounds read low 1.02 | S. cerevisiae deletion strains, locus YNL322C, strain KRE1, active compounds read low 0.984 | S. cerevisiae deletion strains, locus YNR030W, strain Alg12, active compounds read low 0.983 | S. cerevisiae deletion strains, locus YOL006C, strain TOP1, active compounds read low 1.01 | S. cerevisiae deletion strains, locus YPL055C, strain LGE1, active compounds read low 1.02 | S. cerevisiae deletion strains, locus YPL241C, strain CIN2, active compounds read low 1.01 | S. cerevisiae deletion strains, locus YPR135W, strain CTF4, active compounds read low 1.04 | S. cerevisiae strains, strain wild type, active compounds read low 1

O=[N+]([O-])c1ccc(S(=O)(=O)c2ccccc2)nc1S(=O)(=O)c1ccccc1
active: S. cerevisiae deletion strains, locus YAR019C, strain CDC15, active compounds read low 0.882 | S. cerevisiae deletion strains, locus YDL214C, strain PRR2, active compounds read low 0.393 | S. cerevisiae deletion strains, locus YDR477W, strain SNF1, active compounds read low 0.473 | S. cerevisiae deletion strains, locus YER123W, strain YCK3, active compounds read low 0.223 | S. cerevisiae deletion strains, locus YER133W, strain GLC7, active compounds read low 0.361 | S. cerevisiae deletion strains, locus YFR019W, strain FAB1, active compounds read low 0.62 | S. cerevisiae deletion strains, locus YGR040W, strain KSS1, active compounds read low 0.443 | S. cerevisiae deletion strains, locus YGR052W, strain FMP48, active compounds read low 0.353 | [2] 0.334 | S. cerevisiae deletion strains, locus YHR082C, strain KSP1, active compounds read low 0.364 | S. cerevisiae deletion strains, locus YHR205W, strain SCH9, active compounds read low 0.47 | S. cerevisiae deletion strains, locus YJL095W, strain BCK1, active compounds read low 0.401 | S. cerevisiae deletion strains, locus YJR066W, strain TOR1 (second series), active compounds read low 0.438 | S. cerevisiae deletion strains, locus YJR066W, strain TOR1, active compounds read low 0.299 | S. cerevisiae deletion strains, locus YKL193C, strain SDS22, active compounds read low 0.871 | S. cerevisiae deletion strains, locus YKL203C, strain TOR2, active compounds read low 0.555 | S. cerevisiae deletion strains, locus YLR113W, strain HOG1, active compounds read low 0.184 | S. cerevisiae deletion strains, locus YLR133W, strain CKI1, active compounds read low 0.691 | S. cerevisiae deletion strains, locus YML070W, strain DAK1, active compounds read low 0.433 | S. cerevisiae deletion strains, locus YMR277W, strain FCP1, active compounds read low 0.87 | S. cerevisiae deletion strains, locus YNL183C, strain NPR1, active compounds read low 0.178 | S. cerevisiae deletion strains, locus YOL078W, strain AVO1, active compounds read low 0.879 | S. cerevisiae deletion strains, locus YOL136C, strain PFK27, active compounds read low 0.533 | S. cerevisiae deletion strains, locus YOR119C, strain RIO1, active compounds read low 0.442 | S. cerevisiae deletion strains, locus YPL256C, strain CLN2, active compounds read low 0.293 | S. cerevisiae deletion strains, strain TSCII, active compounds read low 0.872
inactive: S. cerevisiae deletion strains, locus YBL105C, strain PKC1, active compounds read low 0.914 | S. cerevisiae deletion strains, locus YBR135W, strain CKS1, active compounds read low 0.903 | S. cerevisiae deletion strains, locus YBR136W, strain MEC1, active compounds read low 0.93 | S. cerevisiae deletion strains, locus YBR160W, strain CDC28, active compounds read low 0.915 | S. cerevisiae deletion strains, locus YDL017W, strain CDC7, active compounds read low 0.942 | S. cerevisiae deletion strains, locus YDL028C, strain MPS1, active compounds read low 0.972 | [1] 0.922 | S. cerevisiae deletion strains, locus YDL108W, strain KIN28, active compounds read low 0.94 | S. cerevisiae deletion strains, locus YDL132W, strain cdc53, active compounds read low 0.931 | S. cerevisiae deletion strains, locus YDR052C, strain DBF4, active compounds read low 0.942 | S. cerevisiae deletion strains, locus YDR054C, strain cdc34, active compounds read low 0.904 | S. cerevisiae deletion strains, locus YDR226W, strain ADK1, active compounds read low 0.904 | S. cerevisiae deletion strains, locus YFL009W, strain cdc4, active compounds read low 0.918 | S. cerevisiae deletion strains, locus YFL029C, strain CAK1, active compounds read low 0.885 | S. cerevisiae deletion strains, locus YFR003C, strain YPI1, active compounds read low 0.974 | S. cerevisiae deletion strains, locus YFR028C, strain CDC14, active compounds read low 0.893 | S. cerevisiae deletion strains, locus YGR092W, strain DBF2, active compounds read low 0.785 | S. cerevisiae deletion strains, locus YHR079C, strain IRE1, active compounds read low 0.88 | S. cerevisiae deletion strains, locus YIL147C, strain SLN1, active compounds read low 0.974 | S. cerevisiae deletion strains, locus YJR016C, strain ILV3, active compounds read low 0.936 | S. cerevisiae deletion strains, locus YKL048C, strain ELM1, active compounds read low 0.948 | S. cerevisiae deletion strains, locus YKL101W, strain HSL1, active compounds read low 0.777 | S. cerevisiae deletion strains, locus YLR403W, strain SFP1, active compounds read low 0.748 | S. cerevisiae deletion strains, locus YMR001C, strain CDC5, active compounds read low 0.896 | S. cerevisiae deletion strains, locus YMR205C, strain PFK2 (second series), active compounds read low 0.785 | S. cerevisiae deletion strains, locus YNL006W, strain LST8, active compounds read low 0.99 | S. cerevisiae deletion strains, locus YNL020C, strain ARK1, active compounds read low 0.874 | S. cerevisiae deletion strains, locus YNL161W, strain CBK1, active compounds read low 0.919 | S. cerevisiae deletion strains, locus YNL207W, strain RIO2, active compounds read low 0.916 | S. cerevisiae deletion strains, locus YNL222W, strain SSU72, active compounds read low 0.915 | S. cerevisiae deletion strains, locus YOR061W, strain CKA2, active compounds read low 0.879 | S. cerevisiae deletion strains, locus YOR231W, strain MKK1, active compounds read low 0.809 | S. cerevisiae deletion strains, locus YOR329C, strain SCD5, active compounds read low 0.973 | S. cerevisiae deletion strains, locus YPL153C, strain RAD53, active compounds read low 0.729 | S. cerevisiae deletion strains, locus YPL204W, strain HRR25, active compounds read low 0.706 | S. cerevisiae deletion strains, locus YPL209C, strain IPL1, active compounds read low 0.913 | S. cerevisiae deletion strains, locus YPR025C, strain CCL1, active compounds read low 0.911 | S. cerevisiae deletion strains, locus YPR106W, strain ISR1, active compounds read low 0.921 | S. cerevisiae deletion strains, locus YPR111W, strain DBF20, active compounds read low 0.909 | S. cerevisiae deletion strains, strain NNK1, active compounds read low 0.938
